Hits are enriched below; roughly 6.3% of the tested compounds scored in any of these assays.
NADH coupling = inhibitors of PK/LDH coupling enzymes, profiling panel, artefact control, biochemical, MLSMR library | coupled PK/LDH NADH assays, four targets | IC50, µM (titrated, usually from 10 µM) | 65,000 compounds, 0.02% hits | AID 774, 2007;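 active = single-dose screening hits from any of four coupled enzyme assays that gave an IC50 when retested across doses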;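 also: the DPM-DC format reads NADH fluorescence rather than 340 nm absorbance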
Fluor 339 460 = intrinsic fluorescence of library compounds, ex339/em460 – biochemical, MLSMR library, data from DPM-DC assay, artefact control, profiling panel | AID 709, 2007 | fluorescence fold increase at 10 µM | compound autofluorescence, ex339/em460 nm, NADH buffer; hits give high values; 1 = no-compound wells, NADH background | 65,000 compounds, 5.5% hits;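 active = at 10 µM, mean starting fluorescence two-fold or more over control wells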;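 also: signal is the first read of a kinetic run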
MK inhibit = S. pneumoniae MK inhibitors, primary screen, biochemical, PK/LDH-coupled NADH absorbance; mevalonate kinase [Streptococcus pneumoniae D39]; purified MK, PK/LDH-coupled NADH absorbance 340 nm; 65,000 compounds, 0.48% hits; inhibition, % at 10 µM;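 active = ranked among the strongest by inhibition in the single 10 µM screen, a fixed top-ranked set picked for dose follow-up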
DPM-DC inhibit = S. pneumoniae DPM-DC inhibitors, primary screen, biochemical, PK/LDH-coupled NADH fluorescence; diphosphomevalonate decarboxylase (Streptococcus pneumoniae D39); purified DPM-DC; calls only at 10 µM; 65,000 compounds, 0.49% hits;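 active = the 320 compounds with the highest percent inhibition in the single-dose primary screen, excluding strongly autofluorescent ones, cut at about 32% in these data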;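 also: kinetic rate of NADH fluorescence loss reporting ADP formed by the decarboxylase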
A340 absorber = compound light absorbance at 340 nm, profiling panel, artefact control, biochemical, MLSMR library, data from PS, PMK, MK assays; compound absorbance at 340 nm, fold over control; fold change at 10 µM; 65,000 tested, under 10 active; AID 708, 2007;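 active = at 10 µM dose, initial 340 nm absorbance at least 2 fold that of control wells; inactive = change under 2 fold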;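 also: initial absorbance extrapolated from kinetic A340 decline of NADH oxidation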
Spn PMK inh = S. pneumoniae PMK inhibitors, primary screen, biochemical, mevalonate pathway, pilot trial included. 65,000 compounds, 0.49% hits. phosphomevalonate kinase (Streptococcus pneumoniae D39). inhibition, % at 10 µM. purified PMK, PK/LDH-coupled NADH absorbance 340 nm. AID 539, 2006;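 active = top-ranked compounds by inhibition in the single 10 µM screen, taking a fixed number of the strongest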
A number is an active result; . = inactive; / = not tested or not shown; + = active, no number.

SMILES | NADH coupling | Fluor 339 460 | MK inhibit | DPM-DC inhibit | A340 absorber | Spn PMK inh
COc1ccc2[nH]c(=O)c(C(c3nnnn3C3CCCCC3)N3CCN(C)CC3)cc2c1 (configuration not stated) | . | 4.5 | . | / | . | .
Cn1c(NC(=O)c2ccccc2NC(=O)C(C)(C)C)nc2ccccc21 | . | . | . | . | . | .
Nn1c(Nc2ccccc2)nc2ccccc2c1=O | . | . | . | . | . | .
CCCCCC(=O)Nc1cc(N(C)C)nc2ccccc12 | . | 2.19 | . | / | . | .
O=C(Oc1cc2oc(=O)c3c(c2cc1Cl)CCCC3)c1ccco1 | . | 2.46 | . | / | . | .
COC(=O)c1[nH]c2ccc(C)cc2c1NC(=O)C1=COCCO1 | . | . | . | . | . | .
COc1ccc(OC)c(NC(=O)CN2C(=O)c3ccccc3S2(=O)=O)c1 | . | . | . | . | . | .
O=C(CSc1nc2ccccc2[nH]1)Nc1ccccc1N1CCOCC1 | . | . | . | . | . | .
COc1ccc2[nH]c(=O)c(CN(CCCN(C)C)C(=O)Nc3ccc(F)cc3)cc2c1 | . | 2.7 | . | . | . | .
CC1(C)Cc2nc3sc4c(N(CCO)CCO)ncnc4c3cc2CO1 | . | 2.32 | . | / | . | .
CCC(C)NC(=O)c1c(N)n(/N=C/c2ccccn2)c2nc3ccccc3nc12 (configuration not stated) | . | . | . | . | . | .
O=C(C1CCN(S(=O)(=O)N2CCC3(CC2)OCCO3)CC1)N1CCc2ccccc2C1 | . | . | . | . | . | .
Cc1nnc(SCC(=O)N2CC(=O)Nc3ccccc32)n1-c1ccccc1 | . | . | . | . | . | 35
CN(C)CCCNc1oc(-c2ccccc2)nc1C#N | . | 2.1 | . | / | . | .
Cn1c2ccccc2c(=O)n2c(=O)c3ccccc3cc12 | . | 2.4 | . | . | . | .
CC(=O)NC(NC(C)=O)c1ccc(N(C)C)cc1 | . | . | . | . | . | .
CCOC(=O)C(CC)Sc1nc(-c2ccc(OC)cc2)nc2c1c(=O)n(C)c(=O)n2C (configuration not stated) | . | 5 | . | / | . | .
O=C(O)c1cccc(N2CCCC2)c1 | . | 5 | . | / | . | .
C=CCNC(=O)C(C#N)c1nc2ccccc2nc1N1CCCCCC1 (configuration not stated) | . | 2.27 | . | / | . | .
CC(=O)c1c(C)nn(CC(O)Cn2c3c(c4cc(C)ccc42)CCCC3=O)c1C (configuration not stated) | . | 5.2 | . | / | . | .
COc1ccc(NC(=O)NS(=O)(=O)c2ccc(C)cc2)c(OC)c1 | . | . | . | . | . | .
Cn1c(=O)c2c(nc(SCc3cccnc3)n2Cc2ccc(F)cc2)n(C)c1=O | . | . | . | . | . | .
Cc1ccc(-c2cc(C(=O)NC3=NCCS3)c3cc(Br)ccc3n2)o1 | . | . | . | . | . | .
O=C(CN(Cc1ccc2c(c1)OCO2)C(=O)CNS(=O)(=O)c1ccccc1)NCc1ccco1 | . | . | . | . | . | .
O=C(Nc1ccc2oc(-c3ccncc3)nc2c1)c1cccs1 | . | . | . | / | . | .
SMILES | NADH coupling | Fluor 339 460 | MK inhibit | DPM-DC inhibit | A340 absorber | Spn PMK inh
COc1ccc(-c2cc(C(=O)OCC(=O)N(C)C)c3ccccc3n2)cc1 | . | 2.5 | . | + | . | .
CN(C)CCCNc1oc(-c2cccc(Cl)c2)nc1C#N | . | 3.9 | . | / | . | .
N#Cc1nc(-c2ccc(OCc3ccccc3Cl)cc2)oc1NCCCn1ccnc1 | . | 2.34 | . | . | . | .
Cc1cccc(CN2CCN(CC(=O)O)C2=O)c1 | . | . | . | . | . | .
CCN(CC)S(=O)(=O)c1ccc2c(c1)c(=O)c(C(=O)N1CCOCC1)cn2C | . | . | . | . | . | .
CCc1nc(N)c(C#N)c(-c2ccccc2OC)c1C | . | 2.3 | . | . | . | .
Cc1cccn2c(=O)c3cc(C(=O)NCCCN4CCOCC4)n(C)c3nc12 | . | 2.07 | . | / | . | .
Cc1cc(=O)[nH]c2ccccc12 | . | . | . | + | . | .
CCOC(=O)Nc1ccc2c(CN3C(=O)NC4(CCCC4)C3=O)cc(=O)oc2c1 | . | 3.3 | . | / | . | .
CCOC(=O)N1CCN(S(=O)(=O)N(C)C)CC1 | . | . | . | . | . | .
CCOc1ccccc1NC(=O)Cn1c(C)cc(COC)c(C#N)c1=O | . | . | . | . | . | .
Nn1c(SCC(=O)Nc2ccc(S(=O)(=O)N3CCCC3)cc2)nnc1C(F)(F)F | . | . | . | . | . | .
COc1cc(Cn2c(N)c(C#N)c3nc4ccccc4nc32)cc(OC)c1 | . | 3.9 | . | / | . | .
Cc1ccc2cc(CN(CCN3CCOCC3)C(=O)NCc3ccccc3)c(=O)[nH]c2c1C | . | 2.06 | . | . | . | .
C=CCOc1nc2c(c(=O)n(Cc3ccc(Cl)c(Cl)c3)c(=O)n2C)n1C | . | . | . | . | . | .
CC(=O)c1ccc(-c2nc3c4ccccc4ccn3c2C(C)=O)o1 | . | 2.2 | . | / | . | .
COc1ccc2c(C)c(Cl)c(=O)oc2c1 | . | 2.2 | . | / | . | .
N#Cc1cc2ccccc2nc1SCc1cccnc1 | . | . | . | . | . | 29
CCNc1nc(C)c2cc(Br)c(=O)n(CC)c2n1 | . | 2.08 | . | / | . | .
Oc1cc2ccccc2cc1-c1n[nH]c(=S)o1 | . | 3 | . | . | . | .
Cc1ccc(OCCN2CCCCCC2)c(C)c1 | . | . | . | . | . | .
CCC(=O)Nc1ccc2oc(-c3cccc(C)c3)nc2c1 | . | 2.3 | . | / | . | .
O=C(Cn1ncc2c1-c1ccccc1OC2)N1CCN(c2ccccn2)CC1 | . | . | . | . | . | .
N#CCCn1c(-c2nonc2NC(=O)c2ccccc2Cl)nc2ccccc21 | . | . | . | . | . | .
Cc1ccc(Cc2c(C)nc3c(C(=O)O)cnn3c2C)cc1 | . | . | . | . | . | .
CCOC(=O)c1ccc(Oc2c(C)oc3c(CN4CCN(C)CC4)c(O)ccc3c2=O)cc1 | . | 3.86 | . | / | . | .
